The record followed here is PubChem BioAssay AID652042 (Broad Institute, 2013).

In all, about 1,100 compounds went through this assay and about 350 (32%) were called active. How the calls were made is not given here. These entries were drawn from the full list. Measured potencies and affinities stand elsewhere.

This assay can be described thus: CEM21 lymphoblast cell cytotoxicity, dose response, cytotoxicity control for viral fusion inhibitor project, CellTiter-Glo luminescence, cherry-picked (AID 652042). The note with it: CEM21 cells viability, CellTiter-Glo ATP luminescence, 24 h; series mostly up to 35 µM. On the technique in general: ATP-based viability assays read luminescence as a measure of living cells.
On to `CCN1C(=O)[C@H]2[C@H]3CN=C(SCc4ccc(Cl)cc4)N3[C@@](CC)(C(=O)OC)[C@H]2C1=O`, for which the activity change, negative = cytotoxicity entry was “inactive”.
Take `O=C(Nc1cc(Cl)cc(Cl)c1)C(c1ccccc1)N1CCCCC1` (stereo not given): the activity change, negative = cytotoxicity entry is “inactive”.
With `Cc1onc(-c2ccccc2)c1C(=O)OCCOc1cccc(Cl)c1`, the activity change, negative = cytotoxicity entry is “inactive”.
In the case of `CCn1c(C)cc(C(=O)CN2C(=O)c3ccccc3S2(=O)=O)c1C`, the activity change, negative = cytotoxicity result is “inactive”.
Take `O=C(Nc1cc2c3c(c1)CC(=O)N3CCC2)c1ccc(Cl)cc1`: the activity change, negative = cytotoxicity result was “inactive”.
The result for `CN(c1ccccc1)S(=O)(=O)c1ccc(Cl)c(C(=O)Nc2nc3ccccc3[nH]2)c1` reads “inactive”; that for `O=C(NCCCc1nc2ccccc2[nH]1)c1ccco1`, “inactive”.
As for `CCNC(=O)C[C@H]1CC[C@@H]2[C@@H](COc3ccc(NC(=O)Nc4cccc(OC)c4)cc3C(=O)N2C)O1`, the activity change, negative = cytotoxicity result is “inactive”.
On to `Cc1[nH]c2ccccc2c1/C=N\NC(=O)c1ccccc1Cl`, for which the activity change, negative = cytotoxicity entry is “inactive”.
With `COc1cccc(-c2noc(C3CCCN(S(=O)(=O)c4cccc(Cl)c4C)C3)n2)c1` (stereo not given), the activity change, negative = cytotoxicity entry was “inactive”.
Under `CCOc1cccc(N(C(=O)Cc2cccs2)C(C(=O)NC2CCCCC2)c2cccn2C)c1` (stereo not given) stands “inactive”; under `Cc1ccc2c(c1)C(=C(C#N)C#N)CCN2`, “inactive”.
The result for `COc1ccc(C(=O)CN2C(=O)c3ccccc3S2(=O)=O)cc1` reads “inactive”; that for `COc1cc(/C=N/NS(=O)(=O)c2ccc(C)cc2)ccc1OCc1cccc(C(=O)O)c1`, “inactive”; that for `CCOc1ccccc1CNc1ncnc2ccc(-c3c(C)noc3C)cc12`, “inactive”.
Regarding `COC(=O)C1(C(=O)OC)C[C@H](c2ccc(OC)cc2)N(Cc2ccccc2OC)[C@@H]1c1ccccc1`, the activity change, negative = cytotoxicity result is “inactive”.
Take `CCCCn1c(CN(C)Cc2ccccc2)nc2c1c(=O)n(C)c(=O)n2C`: the activity change, negative = cytotoxicity entry was “inactive”.
Under `CCCNC(=O)C[C@H]1C[C@H]2c3cc(NC(=O)CN(C)C)ccc3O[C@H]2[C@@H](CO)O1` stands “inactive”.
Take `CC[C@@]1(C(=O)OC)N[C@H](CN(C)C(=O)Nc2ccc(C(F)(F)F)cc2)[C@@H]2C(=O)N(Cc3ccccc3)C(=O)[C@@H]21`: the activity change, negative = cytotoxicity result is “inactive”.
Regarding `COC(=O)[C@]12CCCCC=C1N(Cc1ccco1)C(=O)[C@H](CC(=O)NCCc1ccccc1OC)C2`, the activity change, negative = cytotoxicity result was “inactive”.
Regarding `Cn1c(=O)oc2cc(S(=O)(=O)NCc3ccncc3)ccc21`, the activity change, negative = cytotoxicity result was “inactive”.
The result for `OCCN1CCN(C(=S)c2ccc(-c3ccccc3)cc2)CC1` reads “inactive”; that for `CC1CCCN(C(=O)c2ccc(S(=O)(=O)N3CCC(c4nc5ccccc5s4)CC3)cc2)C1` (stereo not given), “inactive”; that for `Cn1cc(S(=O)(=O)N2CCOCC2)cc1C(=O)Nc1cccc(Cl)c1`, “inactive”.
The result for `Cn1c(C(=O)N2CCN(c3nc4ccccc4s3)CC2)cc2sccc21` reads “inactive”; that for `CN(CC(=O)NCCc1ccc(S(N)(=O)=O)cc1)CC(=O)Nc1ccc(Cl)c(C(F)(F)F)c1`, “inactive”.
Regarding `CCN(C[C@H]1N[C@@](C)(C(=O)OC)[C@H]2C(=O)N(Cc3ccccc3)C(=O)[C@@H]12)C(=O)Nc1ccccc1`, the activity change, negative = cytotoxicity entry was “inactive”.
Regarding `CCc1cc2c(NCc3ccco3)ncnc2s1`, the activity change, negative = cytotoxicity entry is “inactive”.
The result for `Nc1ncn([C@H]2C[C@H](O)[C@@H](CO)O2)c(=O)n1` reads “inactive”; that for `Nc1nc2c(ncn2[C@@H]2O[C@H](C(=O)NCC(c3ccccc3)c3ccccc3)[C@@H](O)[C@H]2O)c(=O)[nH]1`, “inactive”; that for `COc1ccccc1-c1c(-c2ccc(O)cc2O)n[nH]c1C(F)(F)F`, “inactive”.
For the compound `C=C1CCN([C@H](C(=O)OCc2ccc(C)cc2)C(C)C)S(=O)(=O)c2ccccc21`, the activity change, negative = cytotoxicity entry is “inactive”.
Under `COC(=O)[C@]1(C)N[C@H](CN(C)S(=O)(=O)c2ccc(-c3ccccc3)cc2)[C@@H]2C(=O)N(Cc3ccccc3)C(=O)[C@@H]21` stands “inactive”.
As for `O=C(NCc1ccco1)c1ccc(Cn2c(=O)c3ccccc3n(Cc3ccc(Cl)cc3)c2=O)cc1`, the activity change, negative = cytotoxicity entry is “inactive”.
As to `COc1ccc(CCN(Cc2cccs2)S(=O)(=O)c2ccc(-n3cnnn3)cc2)cc1OC`, the activity change, negative = cytotoxicity entry was “inactive”.
`Nc1c(S(=O)(=O)c2cccs2)c2nc3ccccc3nc2n1CCc1ccccc1`: the activity change, negative = cytotoxicity entry was “inactive”.
For `CCOC(=O)[C@@H]1[C@H]2COc3ccc(Br)cc3[C@@H]2N2C(=O)N(c3cccc(F)c3)C(=O)[C@@]12C`, the activity change, negative = cytotoxicity entry was “inactive”.
In the case of `Cn1c(=O)c2c(nc(Oc3ccc4ccccc4c3)n2C)n(C)c1=O`, the activity change, negative = cytotoxicity entry is “inactive”.
As for `COc1ccc(/C=C/c2nc(S(=O)(=O)c3ccccc3)c(NCCCN(C)C)o2)cc1OC`, the activity change, negative = cytotoxicity result is “inactive”.
The result for `COc1cc(/C=N/O)ccc1OCc1ccc(C(=O)O)cc1` reads “inactive”; that for `O=C(Nc1cc(Cl)cc(Cl)c1)C1CCC(=O)N1Cc1ccccc1Cl` (stereo not given), “inactive”; that for `CCCNC(=O)N1[C@H](C#N)[C@H](c2ccc(-c3cccc(OC)c3)cc2)[C@@H]1CO`, “inactive”.
Consider `CN(C)C(=O)CCC(=O)N1CCCC(C(=O)c2ccc3c4c(cccc24)CC3)C1` (stereo not given), for which the activity change, negative = cytotoxicity entry was “inactive”.
The result for `O=C(C[C@H]1C[C@H]2c3cc(NC(=O)NC4CCCC4)ccc3O[C@H]2[C@@H](CO)O1)NC1CCCCC1` reads “inactive”.
As to `COC(=O)[C@@]12CCCN1[C@H](c1ccc(-c3ccc(F)cc3)c(OC)c1)[C@H]1C(=O)N(C)C(=O)[C@H]12`, the activity change, negative = cytotoxicity entry was “inactive”.
Regarding `O=C(c1ccccc1)N1CCN(c2ncnc3sc4c(c23)CCC4)CC1`, the activity change, negative = cytotoxicity result is “inactive”.
Turning to `CCN(Cc1nc2cc(Cl)ccc2c(=O)[nH]1)C(=O)c1cc(C2CC2)nn1-c1ccccc1`, the activity change, negative = cytotoxicity result was “inactive”.
Under `Cc1cc(C)c(CN2CCN(C(=O)Cn3cnc4c(NCc5ccccc5)ncnc43)CC2)c(C)c1` stands “inactive”; under `O=C(Cn1ncc2c(=O)oc3ccccc3c21)N1CCC(N2CCCCC2)CC1`, “inactive”; under `CCOC(=O)C1CCN(C(=O)c2ccc3c(c2)C(=O)N(c2ccccc2C)C3=O)CC1`, “inactive”.
The result for `COc1ccccc1CN1C(=O)CN(C2CCCCCC2)C(=O)C1c1ccc(F)cc1` (stereo not given) reads “inactive”.
In the case of `COc1ccccc1[C@@H]1C(c2ccc(F)cc2)=NN(c2ccccc2)[C@H]1C(=O)N1CCOC1=O`, the activity change, negative = cytotoxicity result was “inactive”.
On to `CCN(C1CCCCC1)S(=O)(=O)c1ccc(S(=O)(=O)NCc2ccncc2)cc1`, for which the activity change, negative = cytotoxicity entry was “inactive”.
As to `CC[C@@]12C(=O)N(c3ccccc3)C(=O)N1[C@H](c1ccc(OC)cc1)[C@@H]1C(=O)N(C(C)(C)C)C(=O)[C@@H]12`, the activity change, negative = cytotoxicity entry is “inactive”.
For the compound `Cc1nc2sccn2c1-c1csc(NCc2ccccc2)n1`, the activity change, negative = cytotoxicity entry was “inactive”.
The result for `O=C(CN(Cc1ccccc1)S(=O)(=O)c1ccc(F)cc1)NCCC1=CCCCC1` reads “inactive”; that for `O=C(CN(Cc1ccccc1F)S(=O)(=O)c1ccc(Cl)cc1)NCCC1=CCCCC1`, “inactive”; that for `C[C@H](CO)N1C[C@H](C)[C@H](CN(C)S(=O)(=O)c2ccc(Cl)cc2)Oc2ccc(NC(=O)Nc3ccc4c(c3)OCO4)cc2C1=O`, “inactive”.
In the case of `COc1ccc(S(=O)(=O)Nc2ccc3c(c2)CC(=O)N([C@H](C)CO)C[C@H](C)[C@H](CN(C)S(=O)(=O)c2ccc(F)cc2)O3)cc1`, the activity change, negative = cytotoxicity entry is “inactive”.
With `C[C@H](CO)N1C[C@H](C)[C@H](CN(C)S(=O)(=O)c2ccccc2)Oc2ccc(NC(=O)Nc3ccccc3)cc2CC1=O`, the activity change, negative = cytotoxicity result is “inactive”.
As for `CC(C)NC(=O)Nc1ccc2c(c1)CC(=O)N([C@H](C)CO)C[C@H](C)[C@H](CN(C)S(=O)(=O)c1cccs1)O2`, the activity change, negative = cytotoxicity entry was “inactive”.
Take `COc1ccc(NC(=O)Nc2ccc3c(c2)CC(=O)N([C@@H](C)CO)C[C@H](C)[C@H](CN(C)S(=O)(=O)c2cccs2)O3)cc1`: the activity change, negative = cytotoxicity result was “inactive”.
Regarding `C[C@H]1CN([C@@H](C)CO)C(=O)c2cc(NC(=O)Nc3ccc4c(c3)OCO4)ccc2O[C@H]1CN(C)S(=O)(=O)c1ccc(F)cc1`, the activity change, negative = cytotoxicity result is “inactive”.
On to `COc1ccc(CN(C)C[C@@H]2Oc3ccc(NC(=O)Nc4ccc(OC)cc4)cc3C(=O)N([C@H](C)CO)C[C@@H]2C)cc1`, for which the activity change, negative = cytotoxicity result is “inactive”.
As for `C[C@H](CO)N1C[C@H](C)[C@H](CN(C)CC2CC2)Oc2ccc(NC(=O)Nc3ccc4c(c3)OCO4)cc2CC1=O`, the activity change, negative = cytotoxicity entry was “inactive”.
With `COc1ccc(Cl)cc1CC1(C)C(=O)Nc2ccc(S(=O)(=O)NC3CCCCC3)cc21` (stereo not given), the activity change, negative = cytotoxicity result is “inactive”.
In the case of `O=C(c1ccccc1)N1CCC(c2nc(-c3ccc(S(=O)(=O)NCC4CCCO4)cc3)no2)CC1` (stereo not given), the activity change, negative = cytotoxicity result is “inactive”.
As to `CC1CCN(C(=O)c2ncn3c2C(=O)N[C@H](C)C3)CC1`, the activity change, negative = cytotoxicity entry was “inactive”.
On to `O=C(Nc1ccc2c(c1)CCC2)C1CCN(c2c3c(nc4ncnn24)CCC3)CC1`, for which the activity change, negative = cytotoxicity entry is “inactive”.
The result for `Cc1nc2ncnn2c(N2CCCC(C(=O)Nc3ccc4c(c3)CCC4)C2)c1C` (stereo not given) reads “inactive”.
In the case of `Oc1ccc(CNc2ccccc2F)c2cccnc12`, the activity change, negative = cytotoxicity entry is “inactive”.
Under `N#C/C(=N\Nc1ccc(Cl)cc1)C(=O)c1ccccc1` stands “inactive”; under `NC(=S)c1ccc(OCCCc2ccccc2)cc1`, “inactive”; under `O=C1c2cccc(OCc3ccc(F)cc3)c2CCN1Cc1ccccc1`, “inactive”.
The result for `C[C@@]12C(=O)N(CCc3c[nH]c4ccccc34)CC(=O)N1[C@H]1c3ccccc3OC[C@@H]1[C@@H]2c1ccccc1` reads “inactive”.
Turning to `C[C@@]12C(=O)N(CC3CCCO3)CC(=O)N1[C@H]1c3cc(Cl)ccc3OC[C@@H]1[C@@H]2c1ccccc1` (stereo not given in full), the activity change, negative = cytotoxicity result was “inactive”.
As for `COC(=O)CCn1nnc(-c2ccc(C(C)C)cc2)n1`, the activity change, negative = cytotoxicity entry is “inactive”.
For the compound `COCC(=O)Nc1ccc2c(c1)C(=O)N(C)[C@H]1CC[C@H](CC(=O)NC3CCCC3)O[C@H]1CO2`, the activity change, negative = cytotoxicity entry was “inactive”.
With `CC1=CC(C)(C)N(C(=O)c2ccccc2)c2ccc(C)cc21`, the activity change, negative = cytotoxicity result was “inactive”.
The result for `COCC(=O)Nc1ccc2c(c1)C(=O)N(C)C[C@@H](OC)[C@@H](C)CN(C)[C@H](C)CO2` reads “inactive”; that for `CCOC1=C2[C@@H](CN(S(=O)(=O)c3ccccc3C)[C@H]2c2ccc(Cl)cc2)[C@H]2C(=O)NC(=O)[C@H]2C1`, “inactive”; that for `Cc1sc2ncnc(N3CCC(C(=O)Nc4cc(S(C)(=O)=O)ccc4Cl)CC3)c2c1C`, “inactive”.
Under `COC(=O)C1=C(C)N(CC2CC2)C(=O)N[C@H]1c1ccc(Br)cc1` stands “inactive”.
On to `O=C(NCc1ccco1)c1ccc(Cn2c(=O)c3sccc3n(Cc3cccc(F)c3)c2=O)cc1`, for which the activity change, negative = cytotoxicity entry was “inactive”.
For the compound `CC[C@@]1(C(=O)OC)N[C@H](CN(C)C(=O)COc2ccccc2)[C@@H]2C(=O)N(Cc3ccccc3)C(=O)[C@@H]21`, the activity change, negative = cytotoxicity entry is “inactive”.
